Inconclusive results are not listed. Where a structure was tested more than once in an assay, its records may differ in their call. Active and inactive are the calls of the source. Rule for the calls: active = hit-call score of the fitted dose curve at least 0.9, where 1 is the maximum; inconclusive = response in the unintended direction; inactive = score below 0.9.
Legend:
[1] = ATG_XTT_Cytotoxicity: Cytotoxicity Assessment in the Attagene TRANS-FACTORIAL HepG2 Assay (AID 2283584)
How it was run: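 Viability endpoint from XTT after 24 h chemical exposure of reporter-transfected human HepG2 liver cells; signal loss fitted relative to DMSO negative control.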

[2] = TOX21_p53_BLA_p2_viability: Viability Assessment in the Tox21 HCT-116 p53 Agonism Beta-lactamase Assay, Phase 2 (AID 2283591);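 note: compound exposure lasted 16 h at 37 °C; actives lower the ATP signal meaning cytotoxicity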
How it was run: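 Cytotoxicity readout: CellTiter-Glo ATP luminescence, 30 min at room temperature, after the beta-lactamase read. Cells were HCT116 exposed 16 h at 37C to compounds pin-transferred at 217-fold dilution from DMSO stocks.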

[3] = biological target: Cellular tumor antigen p53 (Homo sapiens) (UniProt P04637); assay: TOX21_p53_BLA_p2_ratio: Tox21 HCT-116 p53 Agonism Beta-lactamase Assay, Ratio, Phase 2 (AID 2283592)
Sequence of Cellular tumor antigen p53 (Homo sapiens) (P04637 whole entry, looked up): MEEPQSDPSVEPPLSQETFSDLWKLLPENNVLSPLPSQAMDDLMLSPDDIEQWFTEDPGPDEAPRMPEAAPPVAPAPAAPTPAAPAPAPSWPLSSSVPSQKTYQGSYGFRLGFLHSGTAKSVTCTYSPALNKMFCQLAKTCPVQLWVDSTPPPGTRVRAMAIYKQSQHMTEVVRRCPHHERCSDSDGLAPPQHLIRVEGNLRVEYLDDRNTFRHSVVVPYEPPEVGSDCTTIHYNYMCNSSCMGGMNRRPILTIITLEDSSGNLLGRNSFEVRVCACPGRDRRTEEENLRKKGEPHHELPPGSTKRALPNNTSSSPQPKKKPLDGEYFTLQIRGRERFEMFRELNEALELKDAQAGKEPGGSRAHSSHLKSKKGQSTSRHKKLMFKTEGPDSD
How it was run: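 Gain-of-signal p53 agonism was scored from the beta-lactamase FRET ratio (460/530 nm, 405 nm excitation) in HCT116 cells treated 16 h at 37C, 5% CO2, with DMSO serving as negative control and baseline.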

[4] = TOX21_p53_BLA_p5_viability: Viability Assessment in the Tox21 HCT-116 p53 Agonism Beta-lactamase Assay, Phase 5 (AID 2283600)
How it was run: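 After the 460/530 nm beta-lactamase measurement, the wells received an ATP-detection luciferase reagent; signal was read 30 min later at RT. Compound treatment lasted 16 h on cells pre-incubated 5 h post-seeding.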

[5] = biological target: Cellular tumor antigen p53 (Homo sapiens) (UniProt P04637); assay: TOX21_p53_BLA_p4_ratio: Tox21 HCT-116 p53 Agonism Beta-lactamase Assay, Ratio, Phase 4 (AID 2283601)
How it was run: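 Signal is the blue/green (460nm/530nm) ratio of cleaved versus uncleaved CCF4-AM substrate, read after 2 h substrate loading. Cells were HCT116 carrying the p53-responsive beta-lactamase reporter, dosed 16 h at 37C, 5% CO2; CellTiter-Glo measured in parallel.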

[6] = TOX21_p53_BLA_p3_viability: Viability Assessment in the Tox21 HCT-116 p53 Agonism Beta-lactamase Assay, Phase 3 (AID 2283593);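 note: cells exposed to compound for 16 h before reading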
How it was run: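 Cellular ATP was quantified by CellTiter-Glo luminescence, read after 30 min at room temperature. Beforehand, HCT116 cells (4000/well) received compound 5 h post-seeding, 217-fold diluted from DMSO, then incubated 16 h at 37C.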

[7] = biological target: Cellular tumor antigen p53 (Homo sapiens) (UniProt P04637); assay: TOX21_p53_BLA_p3_ratio: Tox21 HCT-116 p53 Agonism Beta-lactamase Assay, Ratio, Phase 3 (AID 2283596)
How it was run: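 HCT116 p53-bla cells (4000/well) given compound in DMSO (217-fold dilution) after 5 h, incubated 16 h at 37C. CCF4-AM substrate 2 h at room temperature; 460/530 nm emission ratio, gain fitted against DMSO.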

[8] = TOX21_p53_BLA_p4_viability: Viability Assessment in the Tox21 HCT-116 p53 Agonism Beta-lactamase Assay, Phase 4 (AID 2283597);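 note: hits lower the luminescence signal meaning cytotoxicity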
How it was run: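 Following a 16 h exposure at 37C, the treated HCT116 wells were first read for the FRET ratio. They were then lysed with CellTiter-Glo, and ATP luminescence was recorded after 30 min at room temperature.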

[9] = biological target: Cellular tumor antigen p53 (Homo sapiens) (UniProt P04637); assay: TOX21_p53_BLA_p5_ratio: Tox21 HCT-116 p53 Agonism Beta-lactamase Assay, Ratio, Phase 5 (AID 2283599)
How it was run: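 Beta-lactamase reporter ratio (blue 460 nm over green 530 nm, 405 nm excitation) after 2 h CCF4-AM loading, in HCT-116 cells exposed 16 h at 37 C to compounds pinned at 217-fold dilution. Increases relative to DMSO baseline scored.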

Measured: AC50

CC1=CC(O)CC(C)(C)C1 (stereo unspecified)
inactive: [1] | [2] | [3] | [4] | [5]

CN(C)c1ccc(C=O)cc1
not listed: [2] | [8] | [9]
inactive: all other assays above

[Cu+]
inactive: [1] | [2] | [8]

CCCCOCCOC(=O)c1ccccc1C(=O)OCCOCCCC
inactive: [1] | [3] | [6] | [7] | [8]

CCCCN(CCCC)CCCCCCN(CCCC)CCCC
not listed: [2] | [4] | [8]
inactive: all other assays above

CC(=O)C1C(=O)C=C(C)OC1=O (stereo unspecified)
not listed: [2] | [4] | [8]
inactive: all other assays above

OC[C@@H](O)[C@H](O)[C@@H](O)[C@@H](O)CO
inactive: [1] | [3] | [6] | [8] | [9]

C=C(C)C(=O)OCCN(C)C
inactive: [1] | [2] | [6] | [7] | [8]

CC(C)Cc1ccccc1
not listed: [2] | [4]
inactive: all other assays above

c1ccc2scnc2c1
not listed: [2] | [4] | [8]
inactive: all other assays above

O=S1(=O)CC=CC1
not listed: [2] | [4] | [5]
inactive: all other assays above

Nc1ccc(O)c(N)c1
active: [6] 64 µM
inactive: [1] | [3] | [6] | [7] | [8] | [9] | [5]

CC(=O)CCC=C(C)CCC=C(C)C
not listed: [6] | [7]
inactive: all other assays above

CC(=O)OC(C)(C)C1CC=C(C)CC1 (stereo unspecified)
not listed: [3] | [6] | [8]
inactive: all other assays above

CCCCCCC(O)CCOC(C)=O (stereo unspecified)
not listed: [2] | [8]
inactive: all other assays above

Cc1cccc(O)c1
inactive: [1] | [2] | [7] | [8] | [9]

CC1=CC[C@@H]2C[C@H]1C2(C)C
inactive: [1] | [6] | [8]

ClCCOCCOCCCl
inactive: [1] | [3] | [7] | [9] | [5]

C=C(C)C(=O)OCCC(C)OC(=O)C(=C)C (stereo unspecified)
inactive: [1] | [8] | [9]

OCCCO
inactive: [1] | [9] | [4]

CCCCCCCC1CCCC1=O (stereo unspecified)
not listed: [2] | [6]
inactive: all other assays above

O=S(=O)(O)CCCN1CCOCC1
inactive: [1] | [8] | [9] | [4] | [5]

CC(C)Cc1ccc(C(C)C(=O)O)cc1 (stereo unspecified)
not listed: [1] | [4] | [5]
inactive: all other assays above

CCCCCCCCOC(C)=O
inactive: [1] | [3] | [8] | [5]

N=C1N=C(N)c2ccccc21
active: [3] 28.4 µM | [6] 13.6 µM | [9] 13.3 µM
inactive: [1]

COc1ccc(C(C)=O)cc1
inactive: [1] | [3] | [9] | [5]

CC(C)C(=O)c1ccccc1
inactive: [1] | [6] | [7] | [9]

O=[N+]([O-])c1cc(N(CCO)CCO)ccc1NCCO
not listed: [2] | [7] | [9]
inactive: all other assays above

CCCCCCCCCCCCCC(=O)OCC
not listed: [2] | [5] | [6]
inactive: all other assays above

CCCC(O)C(CC)CO (stereo unspecified)
not listed: [1] | [5]
inactive: all other assays above

CCCCCCOc1ccc(O)cc1
inactive: [1] | [6]
active: [3] 34 µM | [8] 65 µM | [9] 52.4 µM | [5] 72.5 µM

CCCCCCOC(C)=O
active: [8] 24.9 µM
not listed: [2] | [6]
inactive: all other assays above

CC(=O)C1=C(C)[C@@H]2C[C@@]3(C1)[C@H](C)CC[C@H]3C2(C)C
not listed: [2] | [3] | [8]
inactive: all other assays above

CCCO
inactive: [1] | [3] | [8] | [9] | [4]

S=c1[nH][nH]c(=S)s1
inactive: [1] | [3] | [8] | [9]

C/C=C(\C)C(=O)OC/C=C(\C)CCC=C(C)C
inactive: [1] | [3] | [7] | [9] | [5]

C=CC(C)CCCC(C)(C)O (stereo unspecified)
not listed: [2] | [3]
inactive: all other assays above

CC(=O)c1ccc2ccccc2c1
not listed: [2] | [6] | [7]
inactive: all other assays above

NCCN1CCNCC1
active: [3] 0.000307 µM
inactive: [2] | [3] | [6] | [7] | [8] | [9] | [4] | [5]

CC(=O)CC(C)(C)C1CCCCC1
not listed: [2] | [6]
inactive: all other assays above

CCCCCCCCCCOC(=O)c1ccccc1C(=O)OCCCCCCCC
inactive: [1] | [8] | [9]

O=c1cc(-c2ccc(O)cc2)oc2cc(O)cc(O)c12
inactive: [1] | [3] | [7] | [8] | [9] | [5]
active: [7] 14.6 µM | [5] 13.4 µM

COc1ccc2[nH]cc(CCNC(C)=O)c2c1
not listed: [2] | [4] | [7]
inactive: all other assays above

CC/C=C\CCCCO
inactive: [1] | [3] | [9] | [5]

CCCCC/C=C\C=C\C(=O)OCC
active: [3] 75.6 µM | [6] 49.1 µM | [8] 66.6 µM | [9] 73.4 µM | [4] 47.7 µM | [5] 89.9 µM
inactive: [1]

CCCc1ccc(N)cc1
inactive: [1] | [3] | [8] | [9] | [5]

Cc1ccc(C(C)(C)O)cc1
inactive: [1] | [3] | [9] | [4]

CC1(C)CC(=O)CC(C)(C)N1
inactive: [1] | [3] | [7] | [8] | [9]

CCCCCCCCCOS(=O)(=O)O
not listed: [2] | [6]
inactive: all other assays above

CC(=O)c1ccc(O)cc1
inactive: [1] | [3] | [6] | [9] | [4]

CC(=O)Oc1c(C)c(C)c2c(c1C)CC[C@@](C)(CCC[C@H](C)CCC[C@H](C)CCCC(C)C)O2
not listed: [1] | [5]
inactive: all other assays above

CCc1cccc(O)c1
not listed: [2] | [6]
inactive: all other assays above

CC(=O)CCc1ccc(O)cc1
not listed: [2] | [6]
inactive: all other assays above

CC(C)(O)C(=O)c1ccc(OCCO)cc1
inactive: [1] | [3] | [7] | [9] | [4]

C=CCOC(=O)/C=C\C(=O)OCC=C
not listed: [1] | [8]
inactive: all other assays above

CCCCOCCOCCOCCO
not listed: [1] | [3] | [4]
inactive: all other assays above

CC(C)=CCCC(C)=CC(=O)O
inactive: [2] | [6] | [7] | [8] | [4]

CCC(=O)OC(C)(C)C1CC=C(C)CC1 (stereo unspecified)
not listed: [1] | [7]
inactive: all other assays above

Nc1cc([N+](=O)[O-])ccc1C(=O)O
inactive: [2] | [3] | [8] | [9] | [4]

O=C(Nc1cccc(Cl)c1)OCC#CCCl
inactive: [4]
active: [2] 67.5 µM | [3] 19.9 µM | [6] 69.2 µM | [7] 13.4 µM | [8] 56.1 µM | [9] 14.1 µM | [5] 19.6 µM

CC(CO)c1ccccc1 (stereo unspecified)
not listed: [1] | [5] | [7]
inactive: all other assays above

Reference: PubChem BioAssay (EPA / NIEHS)
